FGF22 binding – binders of human FGF22 protein, primary screen, FGF22 synaptogenesis inhibitor project, biophysical, thermal shift, single point; recombinant FGF22 thermal shift, SYPRO orange fluorescence; percent of sucrose octasulfate shift, DMSO zero; AID 651658, 2012; actives 1.5% (n = 340,000); activity (Tm shift, normalised), % at 9.99 µM; Fibroblast growth factor 22 (Homo sapiens), Q9HCT0;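 active = mean Tm shift, scaled 0 neutral to 100 positive control, at about 1.3% or above, every replicate too, limit read from the data; inconclusive = no clear call, values can overlap the other calls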
Target sequence (Q9HCT0 whole entry, looked up): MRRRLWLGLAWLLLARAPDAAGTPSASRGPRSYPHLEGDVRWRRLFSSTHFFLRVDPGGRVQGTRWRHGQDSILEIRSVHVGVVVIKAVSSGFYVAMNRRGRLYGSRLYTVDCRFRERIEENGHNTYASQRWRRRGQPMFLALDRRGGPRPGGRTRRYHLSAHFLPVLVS
Wnt bcat act – Wnt/beta-catenin pathway activators, primary screen, cell-based, plate reader, single point; actives 1.2% (n = 300,000); Wnt/beta-catenin reporter cell assay, activator; activation, % at 9.35 µM; in the data active = activation above about 30%, passing the limit was not always enough; inconclusive = no clear call, values can overlap the other calls;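 also: 0% = neutral control wells and 100% = positive control wells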
AF4-AF9 inh – inhibitors of AF4 peptide binding to AF9, primary screen, biochemical, AlphaScreen, biotin-AF4 peptide, FLAG-AF9, single point; Protein AF-9 (Homo sapiens), P42568; inhibition, % at 10 µM; actives 0.47% (n = 350,000);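 active = every replicate reaching a set inhibition limit, whatever the replicate mean, cut at about 25% in these data; inconclusive = mean inhibition reaches that limit but some replicates miss it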;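 also: 0% = plate neutral control median and 100% = total signal loss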
SMARCA2 act – SMARCA2 (BRM) function activators, primary screen, cell-based, luminescence, high throughput. AID 652017, 2013. activation, % at 9.1 µM. MG213 cells, MMTV-luciferase reporter, dexamethasone, overnight. actives 1% (n = 370,000); in the data active = activation above about 7.8%;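 also: 0% = vehicle wells and 100% = reference activator wells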
esBAF inh – Bmi1 luciferase reporter increase in mESCs, primary screen, esBAF inhibitor project, mouse ES cells, Bmi1 luciferase knock-in, single point; 24 h; 100% = twice the neutral-well signal; actives 2% (n = 350,000); reporter increase, % at 12.5 µM; in the data active = activation above about 40%; inconclusive = no clear call, values can overlap the other calls;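 also: 0% = median of the plate's neutral control wells and 100% = double that signal; a rise in the Bmi1 reporter signal indicates esBAF inhibition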
MITF act – activators of MITF-driven TRPM1 promoter reporter, primary screen, cell-based, SK-MEL-5, luciferase, single point; SK-MEL-5 TRPM1-promoter luciferase, 24 h; % of positive control, neutral wells = 0; actives 0.75% (n = 300,000); activation, % at 12.5 µM;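 active = mean activation of at least 80% with every replicate also reaching 80%; inconclusive = mean reaches 80% but some replicate falls short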;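 also: 0% = neutral control wells and 100% = parthenolide positive control wells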
Starred values were filed as active, the others as inactive; ? = inconclusive; . = no result shown; ! = a repeat was not active. Most compounds without a hit are left out; they make up all but 4.3% or so of the library.

SMILES	FGF22 binding	Wnt bcat act	AF4-AF9 inh	SMARCA2 act	esBAF inh	MITF act
Cc1cccc2nc(COc3ccc4ccccc4c3Br)cn12	-0.1	0.1	4.7	2.4	.	99.9*
O=C(NCC1CCCN(Cc2ccccc2F)C1)c1cccc(C(F)(F)F)c1 (stereo unspecified)	42.9*	-5.2	0.8	-2.7	.	-2.6
CC(=O)Nc1ccc(NC(=O)c2oc3cc(C)c(C)cc3c2C)cc1	-0.1	-2.2	-5.3	-3.0	2.7	11.3
COc1cc(/C=N/OCC(=O)NC2CCCCC2C)ccc1OCc1ccc(Cl)cc1 (stereo unspecified)	.	47.4*	.	5.6	98.3*	41.7
Cc1cc(C)cc(NC(=S)NCc2ccncc2)c1	43.8*	0.5	-12.5	-3.6	.	-4.0
Cc1cc(OCc2cc(C(=O)N3CCCCCC3)no2)cc(C)c1Cl	0.0	34.7*	-1.8	3.4	48.0*	?
Cc1ccc(C2=NN3C(C(=O)c4ccccc4)Oc4ccccc4C3C2)cc1 (stereo unspecified)	.	43.2*	.	2.9	68.2*	.
COC(=O)[C@]12C[C@H](CC(=O)N3CCN(C(=O)C4CC4)CC3)C(=O)N(Cc3ccc(Cl)cc3Cl)C1=C[C@H](COCc1ccccc1)O[C@@H]2C	.	.	.	-3.3	.	.
COc1ccc(NS(=O)(=O)c2ccc3oc(=O)ccc3c2)cc1	-0.1	-1.2	2.2	-0.5	3.9	-3.9
COc1ccc(-c2ccn(-c3cccc(F)n3)n2)cc1	0.1	8.0	3.4	5.0	54.4*	25.9
O=C(O)c1ccc(-n2[nH]c3c(c2=O)CCCC3)cc1	43.3*	0.3	-2.2	-2.8	5.6	-6.2
COc1ccc(CN(C(=O)c2nsc(Cl)c2Cl)C(C(=O)NC2CCCC2)c2ccc(OC)cc2)cc1 (stereo unspecified)	43.2*	-8.8	0.5	-0.9	.	14.5
CC(c1ccon1)N(C)C(=O)CCc1nnc(C2(c3ccc(Cl)cc3)CCC2)o1 (stereo unspecified)	43.3*	7.4	0.0	4.3	.	23.7
C[C@H](CO)N1C[C@H](C)[C@H](CN(C)C(=O)NC2CCCCC2)Oc2c(NC(=O)Nc3ccccc3)cccc2C1=O	0.0	.	-0.4	.	1.7	.
C[C@H](CO)N1C[C@H](C)[C@H](CN(C)S(=O)(=O)c2cccs2)Oc2ccc(NC(=O)CCCCCC(=O)Nc3ccccc3N)cc2CC1=O	0.1	.	.	.	-12.3	.
O=C(O)c1ccc(C2SCC(=O)N2Cc2ccco2)cc1 (stereo unspecified)	1.5*	-7.5	-2.2	-2.9	-4.4	-1.5
C[C@H]1CN([C@@H](C)CO)C(=O)c2cccc(NC(=O)c3nc4ccccc4s3)c2O[C@@H]1CN(C)S(=O)(=O)c1cn(C)cn1	0.2	.	-3.3	.	-4.7	.
NC(c1ccc(F)c(F)c1)c1nc(-c2cc(F)cc(F)c2)cs1 (stereo unspecified)	-0.5	-5.5	-0.7	2.9	-4.6	.
C[C@H]1CN([C@@H](C)CO)C(=O)c2cc(C#CCN(C)C)cnc2O[C@H]1CN(C)Cc1ccc(C(=O)O)cc1	0.0	.	-14.8	.	-1.6	.
C[C@H]1CN([C@@H](C)CO)S(=O)(=O)c2ccc(/C=C/c3ccccc3)cc2O[C@@H]1CN(C)C(=O)c1ccc2c(c1)OCO2	1.9*	.	5.5	.	-5.5	.
O=C(Nc1ccc2c(c1)[C@@H]1C[C@@H](CC(=O)N3CCc4ccccc4C3)O[C@@H](CO)[C@@H]1O2)NC1CCCC1	0.0	.	2.6	.	3.2	.
CCCn1c(N)c(C(=O)CSc2nnc(C3CC3)n2C2CC2)c(=O)[nH]c1=O	43.0*	-4.0	-1.0	-2.9	.	4.5
Cc1ccc(N2C(=O)c3cccc4c([N+](=O)[O-])ccc(c34)C2=O)c2cccnc12	40.9	40.9*	3.0	-3.1	-18.3	-74.3
CCCNC(=O)Nc1ccc2c(c1)C(=O)N(C)[C@@H]1CC[C@H](CC(=O)NCc3ccccc3)O[C@@H]1CO2	-0.1	.	-6.4	.	6.1	.
CCCCOC(=O)c1ccc(N)cc1	-0.3	1.5	-2.4	7.2	36.4	42.6
SMILES	FGF22 binding	Wnt bcat act	AF4-AF9 inh	SMARCA2 act	esBAF inh	MITF act
Cc1ccc(-c2ccc3c(c2)O[C@@H](CN(C)C(=O)Nc2ccccc2)[C@@H](C)CN([C@@H](C)CO)S3(=O)=O)cc1	1.5*	.	3.7	.	0.6	.
Nc1ccn(C2CCCCO2)c(=O)n1 (stereo unspecified)	1.0	-1.0	-2.5	1.3	-2.6	19.7
Cc1cc2c(C)nc(-c3ccccc3)nc2o1	.	48.5*	.	7.2	.	77.4
Cc1cccc(-c2ccc([C@H]3[C@@H](CO)N4CCCCN(S(=O)(=O)c5ccccc5F)C[C@H]34)cc2)c1	-0.2	.	-0.6	.	-10.3	.
CO[C@H]1CN(C)C(=O)c2cc(NS(=O)(=O)CC(F)(F)F)ccc2OC[C@@H](C)N(Cc2cccnc2)C[C@@H]1C	0.0	.	-2.1	.	0.0	.
COc1cc(C(=O)NCCc2cc3c(OC)ccc(OC)c3[nH]c2=O)cc(OC)c1OC	-0.4	-3.0	1.0	-0.8	-1.8	14.3
O=C(Nc1ccc(Cl)cc1F)c1cccc2ccccc12	0.0	9.9	-3.1	3.4	46.9*	.
O=C(Nc1ccccc1)OCc1cc(-c2ccccc2Cl)on1	.	.	.	1.5	49.7*	65.2
CC1CCN(C(=O)/C=C/c2ccc(C(C)(C)C)cc2)CC1	-0.1	5.5	9.0	5.0	.	27.4
CCCN1C(=O)S/C(=C\c2ccc(N3CCOCC3)o2)C1=O	43.2*	2.4	-6.7	5.8	?	52.1
CSc1ccc(CNc2ccc(Cl)cc2)cc1	0.1	-1.0	1.3	1.6	37.7	101.0*
COC(=O)c1cc2c(c3c4cc(C)ccc4n(S(=O)(=O)c4cccc(C)c4)c13)C(=O)N(C)C2	0.1	-2.1	2.3	-4.4	.	.
O=C(C[C@@H]1C=C[C@H](NS(=O)(=O)c2ccccc2)[C@@H](CO)O1)N1CCN(c2ccccc2)CC1	0.0	.	.	.	.	.
COC(=O)c1ccc2nc(NC(=O)C(C)C)sc2c1	42.6	-6.0	-1.0	0.4	.	42.6
Fc1cccc(CN2[C@@H]3CNC[C@H]2C3c2ccc(-c3ccncc3)cc2)c1 (stereo partly specified)	.	.	30.3*!	.	.	.
O=C(Nc1ccc(F)cc1)Nc1ccc(N2CCOCC2)c2nonc12	0.1	13.9	-2.2	2.3	.	93.9*
C(=NN1CCCCCC1)c1ccc2c(c1)OCO2	-0.1	32.8*	3.6	1.3	18.8	22.9
CSc1ccc(/C=N/n2c(C)cc(C)cc2=O)cc1	.	-4.6	.	0.6	12.4	86.5*
NC(=O)C1CCN(Cc2nc(-c3cccs3)no2)CC1	0.0	1.6	-0.4	-2.9	-1.5	.
C/C=C/c1ccc([C@H]2[C@@H](CN(C)C(=O)CC)N(C(=O)NCCC)[C@H]2CO)cc1	-0.1	.	-2.4	.	-3.3	.
COc1ccc(NC(=O)N(C)C[C@@H]2Oc3c(NC(=O)Nc4cccc5ccccc45)cccc3C(=O)N([C@@H](C)CO)C[C@@H]2C)cc1	0.1	.	7.4	.	0.1	.
COc1cc(C(=S)N2CCOCC2)ccc1OC(=O)c1ccccc1	-0.2	0.1	2.2	-2.6	6.5	.

Assay outcomes from PubChem BioAssay.
